Data as given in PubChem BioAssay (EPA / NIEHS).
Records with an inconclusive call do not appear. Calls of active or inactive are those of the source. Rule for the calls, unless noted: active = hit-call score of the fitted dose curve at least 0.9, where 1 is the maximum; inconclusive = response in the unintended direction; inactive = score below 0.9.

Columns and labels:
[1] = CCTE_Deisenroth_5AR_NBTE_donor: CCTE's 5alpha-reductase NanoBRET Target Engagement Assay […], Deisenroth Lab (AID 2284319; active = hit-call score of the fitted dose curve at least 0.9, where 1 is the maximum; inactive = score below 0.9); settings: actives raise or lower the signal
How it was run: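 Donor NanoLuc luminescence at 460-20 nm is the read-out, serving artifact detection. Transiently expressed SRD5A2-NanoLuc in HEK293T; 5 h total chemical exposure, testosterone tracer added for the final 2 h; fitting bidirectional relative to DMSO baseline.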

[2] = CCTE_Deisenroth_5AR_NBTE_acceptor: CCTE's 5alpha-reductase NanoBRET Target Engagement Assay - Autofluorescence Screen, Deisenroth Lab (AID 2284321; active = hit-call score of the fitted dose curve at least 0.9, where 1 is the maximum; inactive = score below 0.9;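 note: compound fluorescence in the acceptor channel under 460 nm excitation flags autofluorescence artifacts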); settings: actives raise or lower the signal
How it was run: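 Chemicals diluted to a nominal 100 uM in DMSO were scanned at 460 nm excitation. Samples were read in three independent runs (n=3). Gain or loss of acceptor signal was fitted relative to DMSO.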

SRD5A2 (gene 6716) = assay: CCTE_Deisenroth_5AR_NBTE_ratio: CCTE's 5alpha-reductase NanoBRET Target Engagement Assay - Ratio, Deisenroth Lab (AID 2284322; active = hit-call score of the fitted dose curve at least 0.9, where 1 is the maximum; inactive = score below 0.9); settings: actives raise or lower the signal
How it was run: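 SRD5A2-NanoLuc HEK293T; cmpd 10 nM-29.9 uM, 3 h preinc + testosterone tracer 2 h; NanoBRET ratio 650/460; bidirectional fit vs DMSO.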

IYD (gene 389434) = assay: CCTE_GLTED_hIYD: CCTE's human Iodotyrosine Deiodinase (xIYD) Inhibition Assay, Great Lakes Toxicology and Ecology Division (GLTED) Lab (AID 2284317);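 note: cell-free human IYD enzyme made in baculovirus insect cells; iodide freed from monoiodotyrosine measured by cerium arsenite color change at 420 nm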
How it was run: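 Cell-free; baculovirus/insect-cell hIYD + MIT substrate + chemical, 3 h. Dowex column cleanup, then Ce4+/As3+ Sandell-Kolthoff read at A420 nm. Triplicate plates; normalized to 3-nitro-L-tyrosine (positive) and DMSO/NaOH (solvent).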

[3] = CCTE_Mundy_HCI_iCellGluta_NOG_NeuriteLength: CCTE's Neurite Outgrowth Assay in iCellGluta cells for Neurite Length, Mundy Lab (AID 2284318)
How it was run: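 Automated high-content imaging of betaIII-tubulin (Alexa Fluor-488) and Hoechst-stained cells gave neurite length, normalized to the DMSO baseline.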

[4] = VALA_TUBHUV_Agonist_CellCount: Viability Assessment in the VALA Sciences human Umbilical Vein Endothelial Tubule Formation (TUBHUV) Agonism Assay (AID 2284309)
How it was run: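 Viability endpoint by fluorescent imaging of fixed nuclear/CD31-stained HUVEC–HDF co-cultures. Readout is cell count, fitted upward against 0.1% DMSO. Compound exposure was 72 h in 10 ng/ml VEGF, after 3-day co-culture priming.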

[5] = VALA_TUBIPS_Agonist_TubuleLength: VALA Sciences human iPS-derived Endothelial Tubule Formation (TUBIPS) Agonism Assay (AID 2284311)
How it was run: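 Agonist-mode readout is the gain in imaged tubule length versus DMSO baseline. It was measured by fluorescence high-content imaging 72 h after dosing human iPSC-derived endothelial cells.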

[6] = IUF_NPC4_neurite_area_120hr: Leibniz Research Institute for Environmental Medicine (IUF) 120-hour Neuronal Morphology Assay for Neurite Area (NPC4) (AID 2284305)
How it was run: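 hNPC spheres on PDL/laminin, N2 medium, 37C/5% CO2; dosed day 0, half-medium refresh day 3; fixed 120 h; TUBB3/Hoechst ICC, high-content imaging; neurite area = mean pixels per neuron (nuclei excluded); DMSO baseline, max 0.1%.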

[7] = IUF_NPC2-5_cytotoxicity_72hr: Cytotoxicity Assessment at 72 hours in the Leibniz Research Institute for Environmental Medicine (IUF) Neural Progenitor Cell Migration and Differentiation Assay for Cytotoxicity (NPC2-5) (AID 2284306);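 note: LDH release into supernatant measured by resorufin fluorescence marking membrane damage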
How it was run: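 hNPC spheres (0.3 mm), PDL/laminin, DMEM/F12 3:1 + 1% N2; cpd from d0, 7 concs + SC, DMSO max 0.1%; half-medium refresh d3. Readout: supernatant LDH via resorufin fluorescence (RFU), 72 h; gain-of-signal fit.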

[8] = IUF_NPC2-5_cell_number_120hr: Cell Number Assessment at 120 hours in the Leibniz Research Institute for Environmental Medicine (IUF) Neural Progenitor Cell Migration and Differentiation Assay (NPC2-5) (AID 2284308; active = hit-call score of the fitted dose curve at least 0.9, where 1 is the maximum; inactive = score below 0.9;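 note: count of Hoechst-stained nuclei in migration zone around plated human neural progenitor spheres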)
How it was run: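 Cell number is taken as all Hoechst-positive nuclei detected in the area into which cells migrate out of the sphere, scored at 120 h and referenced to DMSO solvent control, which was kept at no more than 0.1%.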

[9] = IUF_NPC2-5_viability_120hr: Viability Assessment at 120 hours in the Leibniz Research Institute for Environmental Medicine (IUF) Neural Progenitor Cell Migration and Differentiation Assay (NPC2-5) (AID 2284312; active = hit-call score of the fitted dose curve at least 0.9, where 1 is the maximum; inactive = score below 0.9)
How it was run: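 Human fetal neural progenitor spheres (0.3 mm) plated on poly-D-lysine/laminin in N2 differentiation medium, exposed 120 h with half-medium refresh at day 3. Viability by alamar blue resazurin fluorescence; 7 concentrations, DMSO max 0.1%.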

TTR (gene 7276) = assay: CCTE_GLTED_hTTR_0.5uM: CCTE's human Transthyretin (hTTR) Inhibition Assay, with 0.5uM TTR, Great Lakes Toxicology and Ecology Division (GLTED) Lab (AID 2284320; active = hit-call score of the fitted dose curve at least 0.9, where 1 is the maximum; inactive = score below 0.9)
How it was run: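 Probe (ANSA) displacement from 0.5 uM human transthyretin was followed by fluorescence (ex 380, em 475) after a 2 h incubation with chemical. Activity was scored as signal loss and fitted positively relative to DMSO.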

[10] = IUF_NPC5_oligodendrocyte_differentiation_120hr: Leibniz Research Institute for Environmental Medicine (IUF) 120-hour Oligodendrocyte Differentiation Assay (NPC5) (AID 2284304);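 note: primary human fetal neural progenitor spheres plated to migrate and differentiate; share of O4-positive cells among Hoechst nuclei found by CNN image analysis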
How it was run: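 Human primary NPC neurospheres migrating and differentiating on laminin for 120 h under continuous compound exposure (serial dilution, solvent control). Endpoint: percent O4+ oligodendrocytes among Hoechst nuclei, detected by CNN image analysis, with DMSO as negative control.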

[11] = IUF_NPC2-5_cytotoxicity_120hr: Cytotoxicity Assessment at 120 hours in the Leibniz Research Institute for Environmental Medicine (IUF) Neural Progenitor Cell Migration and Differentiation Assay (NPC2-5) (AID 2284307);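 for AC50: LDH released into supernatant as membrane damage marker via resorufin fluorescence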
How it was run: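 Fluorescence (RFU) from LDH-driven resazurin reduction in medium supernatants measured loss of membrane integrity after 120 h of compound exposure of differentiating primary human neural progenitor spheres on an extracellular matrix.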

[12] = VALA_TUBHUV_Antagonist_CellCount: Viability Assessment in the VALA Sciences human Umbilical Vein Endothelial Tubule Formation (TUBHUV) Antagonism Assay (AID 2284310)
How it was run: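 Read-out is imaged cell count after nuclear and CD31 staining, fitted against 0.1% DMSO vehicle. Compounds were added for 3 days, in 10 ng/ml VEGF assay medium, to HUVEC–HDF co-cultures pre-grown 3 days.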

[13] = VALA_TUBIPS_Antagonist_TubuleLength: VALA Sciences human iPS-derived Endothelial Tubule Formation (TUBIPS) Antagonist Assay (AID 2284313)
How it was run: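 Tubule length was quantified by high-content imaging of CD31- and nuclear-stained cells, with 0.1% DMSO as neutral and 100 uM suramin as inhibition control. Compounds were applied for 3 days, in 10 ng/ml VEGF, to cultures pre-grown 3 days.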

[14] = VALA_MIGHUV2_Bcatenin: VALA Sciences human Umbilical Vein Endothelial Cell Migration (MIGHUV) Assay, Nuclear Translocation of beta-Catenin after Recovery (AID 2284315)
How it was run: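 Nuclear beta-catenin imaged by immunofluorescence with Hoechst counterstain in fixed HUVEC, 24 h after scratch wounding and chemical addition. Six-point concentration-response in triplicate; activity scored as signal increase over 0.1% DMSO vehicle.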

[15] = VALA_MIGHUV2_WoundArea: VALA Sciences human Umbilical Vein Endothelial Cell Migration (MIGHUV) Assay, Area of Scratch Wound after Recovery (AID 2284316)
How it was run: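 Wound-area endpoint read by fluorescence imaging of Hoechst-stained nuclei after a 24 h recovery period following scratch of HUVEC monolayers (9000 cells/well). Chemicals dosed within 30 min post-scratch, triplicate 6-point series, 0.1% DMSO vehicle; Cytochalasin D positive control.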

[16] = VALA_TUBHUV_Antagonist_TubuleLength: VALA Sciences human Umbilical Vein Endothelial Tubule Formation (TUBHUV) Antagonism Assay (AID 2284325)
How it was run: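 Tubule length was imaged via CD31 immunofluorescence after a further 3-day compound exposure in 10 ng/ml VEGF, following 3-day pre-culture of HUVEC with HDF at 1:3. Vehicle 0.1% DMSO; suramin (100 uM) inhibition control.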

[17] = VALA_MIGHUV2_CellCount: Viability Assessment in the VALA Sciences human Umbilical Vein Endothelial Cell Migration (MIGHUV) Assay, Area of Scratch Wound after Recovery (AID 2284314)
How it was run: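 Viability read-out: Hoechst-stained nuclei counted by fluorescence imaging after a 24 h recovery period in fixed, scratched HUVEC plates. Compound was dosed within 30 min of scratching at six concentrations (triplicate); DMSO at 0.1 % served as baseline.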

Measured: AC50

[Cl-].[Cl-].[Hg+2]
active: [1] 74.8 µM | [2] 73.3 µM | SRD5A2 (gene 6716) 75.4 µM

Clc1ccc(C(c2ccc(Cl)cc2)C(Cl)(Cl)Cl)cc1
active: IYD (gene 389434) 35.2 µM

CN(C)[C@@H]1C(=O)C(C(N)=O)=C(O)[C@@]2(O)C(=O)C3=C(O)c4c(O)cccc4[C@@](C)(O)[C@H]3C[C@@H]12
active: [3] 23.3 µM

Nc1ccc(N=Nc2ccccc2)cc1
inactive: [2]
active: [1] 23.8 µM | SRD5A2 (gene 6716) 50 µM

Clc1ccc(Cl)c(Cl)c1
inactive: [4] | [5]

COC(=O)Nc1nc2ccccc2[nH]1
active: [8] 7.82 µM | [9] 12.5 µM
inactive: [6] | [7] | [3]

CCNS(=O)(=O)C(F)(F)C(F)(F)C(F)(F)C(F)(F)C(F)(F)C(F)(F)C(F)(F)C(F)(F)F
active: TTR (gene 7276) 1.54 µM

Cc1ccc(N)c(N)c1
inactive: [1]
active: [2] 50 µM | SRD5A2 (gene 6716) 22.7 µM

CCC[CH2][Sn]([Cl])([CH2]CCC)[CH2]CCC
active: [10] 0.12 µM | [6] 0.312 µM | [7] 0.31 µM | [11] 0.455 µM | [8] 0.31 µM | [9] 0.393 µM | [3] 0.163 µM | [1] 4.88 µM | [2] 4.25 µM | SRD5A2 (gene 6716) 16.8 µM

OCCOCCO
inactive: [10] | [7] | [11] | [8] | [9]

CCCCOC(=O)c1ccccc1C(=O)OCc1ccccc1
inactive: [6] | [7] | [11] | [8] | [9] | [3]

CO[C@@H]1[C@H](OC(=O)NC(=O)CCl)CC[C@]2(CO2)[C@H]1[C@@]1(C)O[C@@H]1CC=C(C)C
inactive: [4] | [12] | [13] | [15] | [16]
active: [14] 0.00129 µM

COP(=S)(OC)SCN1C(=O)c2ccccc2C1=O
inactive: [10] | [6] | [7] | [11] | [8] | [9]
active: [3] 92.2 µM

CC(C)(O)c1cnn2c(-c3ccc(F)c(-c4c(F)cccc4C#N)c3)cnc2n1
inactive: [1] | [2]
active: SRD5A2 (gene 6716) 13.5 µM

Cc1cc(N=Nc2ccccc2C)ccc1N
active: [1] 40.6 µM | [2] 38.4 µM | SRD5A2 (gene 6716) 50 µM

[O-][Cl+]O
active: [3] 24 µM
inactive: [6] | [7] | [11] | [8] | [9]

CC(C)(C)C(O)(CCc1ccc(Cl)cc1)Cn1cncn1 (configuration not stated)
inactive: [10] | [6] | [7] | [11] | [8] | [9]

CC(C)COC(=O)c1ccccc1C(=O)OCC(C)C
inactive: [10] | [6] | [7] | [11] | [8] | [9] | [3]

CNC(=O)Oc1cccc2c1OC(C)(C)C2
active: [3] 49.6 µM
inactive: [10] | [6] | [7] | [11] | [8] | [9]

c1ccc2c(c1)-c1cccc3cccc-2c13
inactive: [1] | [2] | SRD5A2 (gene 6716)

Oc1ccc2ccc3cccc4ccc1c2c34
inactive: [4] | [12] | [13] | [16]

COc1cc(C=O)cc2c1[C@H](COC(N)=O)[C@]1(OC(C)=O)ON2C[C@H]2[C@@H]1N2C(C)=O
inactive: [1] | [2] | SRD5A2 (gene 6716)

O=P(OCCCl)(OCCCl)OCCCl
inactive: [6] | [7] | [11] | [8] | [4] | [5] | [9] | [13] | [17] | [16]
active: [12] 88.3 µM

C[C@]12C=CC3=C4CCC(=O)C=C4CC[C@H]3[C@@H]1CC[C@@H]2O
inactive: [1] | [2] | SRD5A2 (gene 6716)

CCCCCCCCn1sccc1=O
active: [1] 72.7 µM | [2] 73.2 µM | SRD5A2 (gene 6716) 71.1 µM
